TGFb SMAD3 inh – blocks TGF-b signaling; hit rate 1.2% among 410,000; Potency, µM (highest dose often 46.1 µM), for the others: at the highest dose activity, negative = inhibition, usual class: inhibitors; HepG2 CAGA-GFP TGF-b/SMAD3 reporter, GFP fluorescence, 18 h; TGF-beta stimulated, 500 pg/mL final; also: % is scaled to controls: 0 for no effect and ±100 for the full control effect; nearly all actives have a fitted effect of over 65% in size
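Read-out: total well GFP (ex488/em500-530) summed from mean per-cell fluorescence. Cells: HEPG2 CAGA-GFP, 1% FBS DMEM, 18 h at 37 degrees C with 500 pg/mL final TGF-beta. Unstimulated wells served as the full-inhibition control; stimulated DMSO wells = 0%.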
ATXN viability – viability counter-screen for ATXN expression inhibitors; S2 cells (HEK-293 line with an ATXN2-luciferase reporter) viability, CellTiter-Fluor protease fluorescence, 24 h; Potency, µM (highest dose often 56.7 µM), usual class: cytotoxic; hit rate 0.49% among 400,000; AID 651635; also: nearly all actives have a fitted effect of over 40% in size
DT40 TDP1 CPT – growth inhibition of DT40 Tdp1-/-;hTDP1 cells with camptothecin (screen for TDP1 inhibitors). chicken DT40 Tdp1-/-;hTDP1 cells + 20 nM CPT, ATP luminescence, 48 h. Potency, µM (doses to about 46.2 µM), for the others: at the top dose activity change, negative = growth inhibition, hits mostly inhibitors. hit rate 12% among 420,000. AID 686979; also: % is scaled to controls: 0 for no effect and ±100 for the full control effect; nearly all actives have a fitted effect of over 55% in size
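Cell growth measured by CellTiter-Glo luminescence after a minimum 48 h, 37 C compound exposure with 20 nM CPT in Tdp1-knockout DT40 cells stably expressing hTDP1, seeded 400/well; qHTS titration format.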
HepG2 viability – kills HepG2 cells in TGF-b inhibitor counter-screen. HepG2 CAGA-GFP viability, ATP luminescence, 18 h. AID 588856. hit rate 0.76% among 410,000. Potency, µM (top dose mostly 46.1 µM), without a hit: top-dose activity change, negative = cytotoxicity, hits mostly cytotoxic
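CellTiter-Glo luminescence gave cytotoxicity after 18 hours at 37 degrees C. The cells were HepG2 CAGA-GFP in 1% FBS DMEM, stimulated with 500 pg/mL TGF-beta after compound addition. %Activity was normalised to no-cell wells (complete cell-killing) and DMSO (no toxicity), and curves were fitted and classified.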
ATXN2 expr inh – inhibitors of ATXN2 expression; HEK-293 ATXN2-luciferase reporter, luminescence, 24 h; Potency, µM (titrated, usually from 57 µM), inactives show at the top dose activity change, negative = inhibition, most hits filed as inhibitors; AID 1745845; hit rate 0.72% among 360,000; also: % is scaled to controls: 0 for no effect and ±100 for the full control effect; nearly all actives have a fitted effect of over 55% in size
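ATXN2-luciferase reporter cells (luciferase flanked by upstream and downstream ATXN2 gene portions) were treated 24 h at 37 °C with compounds at up to 57 uM. SteadyGlo luminescence gave expression; GF-AFC fluorescence gave viability.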
DT40 TDP1 no CPT – qHTS for Inhibitors of human tyrosyl-DNA phosphodiesterase 1 (TDP1): qHTS in cells in absence of CPT; DT40 Tdp1-/- hTDP1 cells, no CPT, ATP luminescence, 48 h; Potency, µM (highest dose often 46.2 µM), inactives show at the highest dose activity change, negative = growth inhibition, hits mostly inhibitors; hit rate 15% among 420,000; also: % is scaled to controls: 0 for no effect and ±100 for the full control effect; nearly all actives have a fitted effect of over 55% in size
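DT40 Tdp1-/-;hTDP1 cells, no CPT (DMSO vehicle only), 400 cells/well; compounds pin-transferred; ≥48 hr, 37 °C; CellTiter-Glo 30 min RT dark, luminescence read.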
The depositor's hits bear a star; i = inactive; ? = inconclusive; / = no result given; ! = not active in a repeat. Rows were chosen to be rich in hits. Some 17% of all compounds tested hit in one or more screens of this group. Calls follow the shape of the dose curve; as a rule, active = well fitted curve in the direction sought with a large enough effect; inconclusive = small, poorly fitted or top-dose-only effect, or another doubt; inactive = no such curve, though single readings can be large; an effect the other way counts as inactive or inconclusive. Potency is read from the fitted curve at half-maximal effect.

SMILES	TGFb SMAD3 inh	ATXN viability	DT40 TDP1 CPT	HepG2 viability	ATXN2 expr inh	DT40 TDP1 no CPT
CCOC(=O)C(NC(=O)CC)(Nc1cc(C)on1)C(F)(F)F (stereo unspecified)	-4.4%	i	-3.3%	-4.1%	0.1%	-18.5%
Cc1cc(-c2ccc(C(C)C)c(S(=O)(=O)N3CCOc4ccccc43)c2)on1	?	i	?	-15.6%	-37.6%	18.4µM*
COc1cc([C@H]2c3c(cc(OC)c(O)c3OC)C[C@@H](CO)[C@@H]2CO[C@@H]2O[C@H](CO)[C@@H](O)[C@H](O)[C@H]2O)cc(OC)c1O	8.6%	i	-4.1%	-11.5%	7.4%	1.0%
CCOC(=O)c1nc(S(C)(=O)=O)ncc1Cl	?	/	4.11µM*	11.2µM*	?	3.66µM*
COc1ccc(-n2nnnc2C2CCN(S(=O)(=O)c3ccc(C(C)(C)C)cc3)CC2)cc1	?	/	-6.2%	-4.5%	/	-24.6%
CC(=NNC(=S)N1CC2CCC(CC2)C1)c1ccccn1	?	?	0.0082µM*	12.6µM*	/	0.0184µM*
Cc1cc(OCCOCCNC(C)C)cc(C)c1Cl	-6.7%	i	18.4µM*	-50.3%	?	18.4µM*
CCN1CCN(C(=O)c2sc3ncnc(N4CCc5ccccc5C4)c3c2C)CC1	14.3%	i	?	-20.0%	/	?
CCOc1ccc(/C=C/c2nc(C#N)c(N3CCN(c4ccccc4)CC3)o2)cc1	-0.4%	/	?	2.1%	/	-14.3%
NC(Cc1ccc(F)cc1)c1csc(Nc2nccc(C(F)(F)F)n2)n1 (stereo unspecified)	?	/	?	-111.7%	-20.3%	14.6µM*
COc1ccc(CC(=O)Nc2c(C(=O)Nc3ccccc3F)oc3ccccc23)cc1	-18.1%	i	0.0%	-5.3%	7.7%	-23.6%
CCOC(=O)C(=C1Nc2ccccc2N1)n1c(-c2cccnc2)nc2ccccc21	/	i	11.6µM*	/	23.2%	?
CCOC(=O)c1cc(-c2ccc(C)cc2)n(CC(=O)Nc2cc(C)ccc2C)c1C	3.3%	i	20.6µM*	-11.5%	-4.3%	14.6µM*
CCN(CC)C(=O)C1=C(C)N(Cc2ccc(F)cc2)C(=O)C(CC(=O)NCC2CCCCC2)C1 (stereo unspecified)	-18.6%	i	?	-16.5%	-1.0%	20.6µM*
COc1cccc(CN(C)C(=O)c2csc3c2CCCC3)c1OC	2.4%	i	-7.9%	0.7%	-5.5%	-23.5%
c1ccc2c(-c3[nH]ncc3CNCCCn3ncc4ccccc43)cccc2c1	-16.2%	i	18.4µM*	-8.3%	?	11.6µM*
Cc1cc(F)ccc1-c1cc(C(=O)NCc2cccs2)[nH]n1	-9.8%	?	-36.9%	-22.6%	38.7%	?
CCNC(=O)COC(=O)/C=C/c1cccc(F)c1	-0.1%	i	-24.9%	0.1%	-1.9%	-12.8%
O[C@@H]1CN(CC2CCCCC2)[C@@H](c2ccccc2)C[C@H]1n1cc(C2CC2)nn1	-0.9%	?	?	-5.2%	-30.1%	8.2µM*
C#Cc1ccc([C@@H]2C=C(C(=O)N3CCN(Cc4ccccc4)CC3)O[C@H](OCC)[C@H]2CCCO)cc1	-30.4%	i	?	-11.2%	?	23.1µM*
CCN1CCN(C2=C(NS(=O)(=O)c3ccc(NC(C)=O)cc3)C(=O)c3ccccc3C2=O)CC1	?	?	16.4µM*	-119.9%	/	20.6µM*
CN(C(=O)c1cccc(NC(=O)Cc2ccc(NC(=O)C3CCN(C(=O)C4CCCCC4)CC3)cc2)c1)C1CC1	3.9%	i	-5.8%	-19.7%	5.2%	?
O=C(CN1C(=O)c2cccnc2Oc2ccc(Cl)cc21)Nc1ccccc1F	-13.2%	i	?	-13.2%	-20.0%	18.4µM*
CC(=O)c1ccc(S(=O)(=O)Nc2cccc(-c3ccc(N4CCOCC4)nn3)c2)cc1	-20.9%	i	?	-25.9%	-17.2%	?
CC(=O)c1ccc(NC(=O)c2cc(C)nn2-c2ccccc2)cc1	/	/	?	-22.3%	/	?
SMILES	TGFb SMAD3 inh	ATXN viability	DT40 TDP1 CPT	HepG2 viability	ATXN2 expr inh	DT40 TDP1 no CPT
CCN1CCN(c2ccc(S(=O)(=O)N3CCCCC3)cc2NC(=O)c2ccc(OC(F)F)cc2)CC1	3.3%	i	?	-33.4%	-13.5%	?
NC(=NCc1ccc(Cl)cc1Cl)NC(=O)c1nc(Cl)c(N)nc1N	/	/	6.23µM*	/	/	4.41µM*
O=C(CSc1nc(-c2ccccc2)nc2cc(=O)[nH]n12)Nc1ccccc1	0.5%	i	-2.2%	-24.4%	8.5%	-11.5%
Clc1ccc(COc2cccc(CNCc3ccncc3)c2)cc1	-13.0%	i	?	-29.0%	-25.3%	18.4µM*
Cc1ccc2c(CC(=O)Nc3ccc(S(=O)(=O)N4CCCCC4)cc3)coc2c1	?	i	?	-15.9%	-10.8%	?
CCCCCCCCC(c1nc2ccccc2[nH]1)N1CCN=C1c1cc2ccccc2[nH]1 (stereo unspecified)	?	?	7.31µM*	-106.5%	?	6.51µM*
CCn1c(NCc2ccccn2)nc2c1c(=O)n(C)c(=O)n2C	21.6%	i	1.2%	-3.7%	-12.5%	-13.8%
COc1ccccc1NC(=O)NCCN1CCN(c2cccc(Cl)c2)CC1	1.8%	i	?	-4.3%	-11.4%	23.1µM*!
Cc1ccc(/C=C/C(=O)NC2CCCCCCC2)o1	?	i	2.59µM*	-28.4%	32.1%	3.66µM*
CN(C(=O)COC(=O)/C=C/c1ccc(Cl)c(Cl)c1)c1c(N)n(Cc2ccccc2)c(=O)[nH]c1=O	-15.6%	i	9.2µM*	-32.0%	-11.0%	16.4µM*
COc1ccccc1N(C)S(=O)(=O)c1ccc(C(=O)Nc2ccncc2)cc1	-1.9%	i	?	0.8%	-9.4%	18.4µM*
Cc1nc2c(C)cccc2c2c1CCN2c1ccccc1F	?	i	14.6µM*	-27.2%	?	20.6µM*

High-throughput results (PubChem)
